Source: PubChem
A selection: hits, their analogues and other compounds. The true share with any hit is near 3.5%.
Pf apPOL block – Pf-apPOL inhibitors, biochemical, fluorescence; Plasmodium falciparum apicoplast DNA polymerase (apPOL); Recombinant Pf-apPOL, molecular beacon fluorescence, 1.5 h; inhibition, % at 10 µM; hit rate 0.25% among 210,000; AID 1794808, 2022
mHTT-CaM PPI inh – mutant huntingtin-calmodulin interaction inhibitors – biochemical, AlphaScreen, primary screen; P42858; AlphaScreen His-mHTT/GST-CaM binding, luminescence; inhibition, % at 15 µM; hit rate 3.6% among 190,000; AID 1671202, 2021;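 also: 0% = both proteins with DMSO and 100% = one protein alone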
Active calls of the source: *; nt = no result shown; ! = a repeat was not active. Rule as the data show it: active = inhibition above about 50%; inactive = the rest.

SMILES	Pf apPOL block	mHTT-CaM PPI inh
Cc1cc(C)c(C)c(S(=O)(=O)N2CCC(c3c[nH]c4c(C)cccc34)CC2)c1C	-5	50*
O=[N+]([O-])c1ccc(-c2csc(Nc3ccc(Oc4ccccc4)cc3)n2)cc1	-2	60*
CC(=O)c1ccc(NS(=O)(=O)c2ccc3[nH]c4c(c3c2)CCCC4)cc1	-4	63*
Oc1ccc2nc(-c3ccccc3)[nH]c2c1	7	9
O=C(Nc1ccc2c(c1)OCCO2)c1ccc(NS(=O)(=O)c2ccc(Cl)cc2)cc1	-6	17
COc1ccc(CC(=O)NC2C3CC4CC(C3)CC2C4)cc1OC (centres undefined)	-3	5
CCSc1nnc2c(n1)OC(c1ccccc1OC)N(C(C)=O)c1ccccc1-2 (centres undefined)	5	14
Cc1cc(OCC(=O)Nc2cccc(F)c2)nc(N2CCCC(C)C2)n1 (centres undefined)	-4	-10
Cn1nc(C(=O)NCc2ccccc2)c2c1CCN(C(=O)c1ccc(Cl)cc1)C2	-3	0
O=C1Nc2c(Br)cc(Br)cc2/C1=C/c1ccco1	-6	12
CCCCOc1ccc(-c2[nH]ncc2Oc2ccccc2)c(O)c1	-10	93*
COc1cccc(Nc2nc(Cl)ccc2[N+](=O)[O-])c1	-7	71*
COc1cc(/C=C2/C(=O)N(c3cccc(Br)c3)N=C2C)ccc1OC(C)C	0	18
CCc1ccc(O)c(N=Cc2cc(C)ccc2O)c1	0	27
CCN(CC)Cc1c(O)cc(C)c2c1OC(=Cc1cccnc1)C2=O	-5	5
COc1ccc(-c2nn(-c3ccccc3)cc2C=Nc2c(C)n(C)n(-c3ccccc3)c2=O)cc1	-4	23
O=C(O)Cc1c[nH]c2ccccc12	-1	10
CC(C)C(C(=O)O)N1C(=O)C(=Cc2ccccc2)SC1=S (centres undefined)	-17	3
CCN(CC)Cc1c(O)ccc2c(=O)c(Oc3ccc(OC)cc3)coc12	-8	6
Cc1cc(O)c2c(c1)OC(=Cc1cccc(Br)c1)C2=O	-13	56*
CC(C)CNC(=O)c1cn2ccnc(-c3ccc(F)cc3)c2n1	0	9
Cc1scc2nc(C(=O)NCc3ccc(F)cc3)nc(N3CCCC3)c12	-19	81*
Cc1ccc(C)c(CN2C(=O)CSc3ccc(C(=O)N4CCC5(CC4)OCCO5)cc32)c1	0	7
COc1cccc(CNc2ccc(F)c(Cl)c2)c1OC	5	26
CCc1nc(C2CCN(C(=O)c3ccc(OC)cc3C)CC2)n[nH]1	8	-13
SMILES	Pf apPOL block	mHTT-CaM PPI inh
Nc1cc(C2CCN(C(=O)Nc3ccccc3Br)CC2)no1	6	4
Cc1ccc(C(=O)NCc2cccnc2)s1	-5	-1
Cc1ccccc1CNC(=O)c1ccc2c(c1)CC(=O)N2C	4	19
CCOC(=O)C1C(=O)C=C(c2ccc(OC)cc2)CC1c1cc(OC)ccc1OC (centres undefined)	-2	7
O=C(O)CN1C(=O)/C(=C2/SC(N3CCOCC3)=NC2=O)c2cc(Br)ccc21	2	0
O=c1[nH]c(-c2ccc3c(c2)OCO3)cn1-c1ccccc1	0	7
Cc1nc(CSc2ccc3nnc(-c4ccccn4)n3n2)cs1	-4	76*
Cn1cc2c3c(cccc31)CN(C(=O)c1cccc(Cl)c1)CC2	-8	73*
CCOc1ccccc1NC(=O)N1CCCC1c1nc(-c2ccccc2OC)no1 (centres undefined)	0	0
Cn1c(=O)c2c(-c3ccccc3)n(-c3ccc(F)cc3)cc2n(C)c1=O	75*	41
O=C(Nc1ccc2c(c1)OCO2)C1CC(=O)N(CCc2c[nH]c3ccc(Cl)cc23)C1 (centres undefined)	-4	82*
O=C1OCCN1C(=O)[C@H]1[C@H](c2ccc([N+](=O)[O-])cc2)C(c2ccccc2)=NN1c1ccc(Br)cc1	-6	50
O=C(c1cc(F)c(F)cc1Cl)N1CCN(c2ccc([N+](=O)[O-])c(NCc3ccco3)c2)CC1	-2	8
CC(C)n1cnnc1C1CCCN(C(=O)Cc2cccnc2)C1 (centres undefined)	0	-10
O=C(Nc1nc2c(s1)CCCC2)c1ccc([N+](=O)[O-])o1	64*	18
COc1ccc(C(C)NC(=O)c2cc(NC(C)=O)cc3nc(C)ccc23)cc1 (centres undefined)	42	54*
O=C(O)Cc1c[nH]c2ccc(O)cc12	95*!	85*
COCCNC(=O)c1cnn2c(-c3ccc(F)cc3)ccnc12	1	-6
O=C(c1ccccn1)N1CCc2[nH]nc(-c3ccccc3)c2C1	-10	-4
O=C(c1ccc2c(c1)OCO2)N1CCC(CCOCc2ccccc2F)CC1	-1	-6
CCCCN(C)S(=O)(=O)c1ccc(C(=O)Nc2nc3c(s2)Cc2ccccc2-3)cc1	-2	-6
O=C(c1ccccc1)N1CCCC2(CC(c3cccc(Cl)c3)=CO2)C1 (centres undefined)	-5	96*
COc1ccccc1C1=NN(C(=O)CN2CCCCC2)C(c2cc(C)ccc2C)C1 (centres undefined)	-7	100*
CC1(C(=O)NCc2ccc(F)cc2)CCCN(C(=O)Nc2ccc3c(c2)OCCO3)C1 (centres undefined)	-3	-4
COc1cccc(CN2CCc3nc(N4CCN(C)CC4)ncc3C2)c1	-3	29
SMILES	Pf apPOL block	mHTT-CaM PPI inh
CN(C)c1ccc2c(c1)OC(N)=C(C#N)C2c1ccc(F)c(Br)c1 (centres undefined)	-4	83*
COc1ccc(Cl)cc1S(=O)(=O)NCC(c1cccn1C)N1CCCC1 (centres undefined)	-7	-2
CC(=O)NC(c1ccc2c(c1)OCO2)c1cc(Cl)c2cccnc2c1O (centres undefined)	-6	100*
Cc1ccccc1C(=O)N1CCCC(COc2ccc(C(=O)N3CCCC3)cc2)C1 (centres undefined)	5	7
CCN(CC)S(=O)(=O)c1ccc(F)c(C(=O)Nc2ccc(F)c(F)c2)c1	0	-9
Cc1ccsc1C(=O)N1CCC(n2nc(-c3ccsc3)ccc2=O)CC1	2	96*
COc1cccc(-c2ccc3nc(C(=O)NCc4ccncc4)cn3c2)c1	12	52*
Cc1ccccc1N1C(=O)NC2CC1(C)Oc1ccc(Cl)cc12 (centres undefined)	2	5
Cc1cc(Cl)ccc1N1CCC(C(=O)NCc2ccc(F)cc2)C1=O (centres undefined)	5	-2
COc1cc(Cl)cc(/C=C2\C(=O)NN(c3ccc(C)c(C)c3)C2=O)c1O	-6	14
O=C(CN1C(=O)C(c2ccccc2)=NC12CCCC2)Nc1cccc(Cl)c1	-1	74*
CCc1[nH]nc(-c2ccccc2)c1NC(=O)CC1CCCC1	72*	98*
Cc1ccccc1NC(=O)c1cc2c(s1)CN(C(C)C)C2	-4	-4
Cc1cccc(-c2nnc(NC(=O)c3ccno3)o2)n1	6	-15
COc1ccc(-c2cc(C(F)(F)F)n3nc(C(=O)NC(C)C)c(Cl)c3n2)cc1OC	2	-2
Cc1ccn2cc(C(=O)NCc3ccc(F)cc3)nc2c1	0	-2
CC(=O)Nc1nc(-c2ccc(C)cc2)c(-c2ccccc2)s1	0	34
